High-throughput results: PubChem, The Scripps Research Institute Molecular Screening Center
HTR5A ag = counter-screen for OPRM1-OPRD1 agonists: human HTR5A agonism | P47898 | HTR5A agonist assay, luminescence, cell-based | activation, % at 9.3 µM | 340,000 tested, 0.61% active | AID 504692; in the data active = activation mostly above about 9.5%, no sharp cut-off; inactive = mostly below about 7.6%;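 also: 0% = cells with vehicle only and 100% = reference agonist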
Target sequence (P47898 whole entry, looked up): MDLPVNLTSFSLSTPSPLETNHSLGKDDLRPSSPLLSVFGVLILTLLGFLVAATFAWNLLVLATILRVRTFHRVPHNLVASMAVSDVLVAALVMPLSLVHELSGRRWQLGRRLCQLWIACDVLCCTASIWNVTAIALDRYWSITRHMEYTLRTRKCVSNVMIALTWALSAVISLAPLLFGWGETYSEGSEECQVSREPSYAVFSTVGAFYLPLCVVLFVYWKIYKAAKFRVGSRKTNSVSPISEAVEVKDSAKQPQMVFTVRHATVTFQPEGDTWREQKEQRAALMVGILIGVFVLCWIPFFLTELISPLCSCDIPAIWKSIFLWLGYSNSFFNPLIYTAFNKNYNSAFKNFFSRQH
MOR-DOR ag = OPRM1-OPRD1 heterodimerization agonism; 340,000 tested, 0.3% active; activation, % at 9.3 µM; cells, luminescence; P35372+P41143; in the data active = activation above about 18%;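 also: 0% = vehicle-treated cells and 100% = reference agonist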
HTR5A inv ctr = HTR5A inverse agonism, opioid heterodimer counter-screen. HTR5A cell line, luminescence. inhibition, % at 9.3 µM. 340,000 tested, 0.083% active. AID 504634; in the data active = inhibition mostly above about 23%, no sharp cut-off; inactive = mostly below about 18%;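 also: 0% = cells with DMSO and 100% = no-cell wells with DMSO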
MOR-DOR inv ag = inverse agonist of human OPRM1-OPRD1 heterodimerization; P35372+P41143; cell-based MOR-DOR heterodimer luminescence, inverse agonism; inhibition, % at 9.3 µM; 340,000 tested, 0.21% active; AID 504357; in the data active = inhibition above about 22%, passing the limit was not always enough;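 also: 0% = cells with DMSO and 100% = wells without cells with DMSO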
Active calls of the source: *. This is a sample that favours compounds with a hit; in the whole collection about 1.1% have one here.

SMILES	HTR5A ag	MOR-DOR ag	HTR5A inv ctr	MOR-DOR inv ag
CCC(CN(C)C)Oc1cc(NCc2ccccc2)c2ncn(C(C)C)c2c1 (stereo not given)	21*	24*	-63	-140
c1ccc2c(c1)c1c(c3ccccc32)CN2CCCC2C1 (stereo not given)	-2	1	7	-5
COc1cc(/C=C/C(=O)OCC(=O)Nc2ccc(C)cc2[N+](=O)[O-])ccc1O	0	8	-1	-42
Cc1noc(C)c1CN1C(=O)c2ccccc2C1=O	2	-2	4	10
Cc1cc(Br)ccc1NC(=O)CNC(=O)CN(C)C1CCS(=O)(=O)C1 (stereo not given)	0	-1	10	8
CCC(=O)Nc1ccc(Cl)c(NC(=O)c2ccc([N+](=O)[O-])cc2)c1	12*	5	-31	-33
O=C(Nc1nc(-c2cc(F)ccc2F)cs1)C1=NN(c2ccccc2)C(=O)CC1	-1	-2	3	9
CC(C)C[C@@H](CN1CCC[C@@H]1CN1C(=O)C(=O)NC[C@@H]1Cc1ccccc1)N1C[C@H](Cc2ccccc2)N(CC2CCCCCC2)C(=O)C1=O	10*	-1	-39	7
CC(C)CN(C(=O)CSc1nc2ccccc2o1)c1c(N)n(Cc2ccccc2)c(=O)[nH]c1=O	4	-3	-14	11
Cc1nc(NC(=O)CN2CCN(c3cccc(Cl)c3)CC2)sc1C(=O)N(C)C	-1	-2	2	8
COC(=O)c1cc(S(=O)(=O)N2CCC(C)CC2)ccc1F	9.7*	0	5	3
Cc1cc(-n2c(C)cc(C(=O)CSc3ncnc4ccccc34)c2C)no1	16*	7	-19	-41
CCn1c(C)nc2cc(C(=O)N/N=C/c3cccc(OC)c3O)ccc21	7	-2	-20	12
CCCOC(=O)c1ccc(NC(=O)/C=C/c2cccs2)cc1	11*	5	13	-26
Cc1ccc(-c2cc(C(=O)Nc3cccnc3)c3ccccc3n2)s1	10*	8	-33	-41
O=C(c1ccc2c3c(cccc13)CC2)C1CCCN(C(=O)c2ccc(=O)[nH]c2)C1 (stereo not given)	13*	1	-35	-6
CCC1Nc2ncnc(N3CCN(c4ccccc4)CC3)c2N(Cc2ccc(Br)cc2)C1=O (stereo not given)	-29	-13	79*	79*
Cc1ccc(NS(=O)(=O)c2cccc(C(=O)NC3CCN(Cc4ccccc4)CC3)c2)cc1	12	1	-29	-4
COc1ccccc1-n1c(=S)[nH]c2c(sc(=S)n2-c2ccccc2)c1=O	-3	0	6	-1
COc1ccc(/C=N\NC(=O)c2ccc(Cn3cc(Br)c([N+](=O)[O-])n3)o2)c(OC)c1C	11*	-1	-25	3
O=S(=O)(c1ccccc1)N1CCN(C(=S)NC2CCCC2)CC1	2	-2	-4	7
C#CC(=O)N(c1cccc(OC)c1)C(C(=O)NC1CCCC1)c1cccs1 (stereo not given)	28*	28*	-35	-159
CC1=C(C)/C(=N\OS(=O)(=O)c2ccccc2)C=CC1=O	3	62*	19	-331
c1ccc(Nc2nc(N3CCCC3)nc(N3CCCC3)n2)cc1	13*	2	20	-8
CCN(CC)C(CNC(=O)CSc1nnnn1-c1ccc(C)c(C)c1)c1ccco1 (stereo not given)	-3	2	8	-8
SMILES	HTR5A ag	MOR-DOR ag	HTR5A inv ctr	MOR-DOR inv ag
C=CCn1c(SCC(=O)Nc2ccc(-c3nc4ccc(C)cc4s3)cc2)nnc1-c1ccccc1	6	20*	16	-105
CC1CN(c2ncnc3c2c(-c2ccccc2)cn3-c2ccc(F)cc2)CC(C)O1 (stereo not given)	-21	-13	77*	62*
CCOc1ccc(NC(=O)Cc2ccc(S(=O)(=O)N3CCCCC3)cc2)cc1OCC	11*	-1	14	5
COc1ccc(C(=Cc2ccccc2[N+](=O)[O-])C(=O)O)cc1	0	-2	-1	9
COc1ccc(Nc2nc(Nc3ccc(OC)cc3)nc(-n3[nH]c(=O)c(C)c3C)n2)cc1	-3	-3	43*	17
CCN(CC)C(=O)[C@H]1C[C@H](CC(=O)NCCCN(C)C)C(=O)N2CCc3c([nH]c4cc(CCC(=O)N(C)C)ccc34)[C@]12C	5.0*	-3	-17	14
Cc1cc(=O)oc2cc(OCC(=O)Nc3ccc(N4CCC(C)CC4)cc3)ccc12	11*	16	-36	-83
CC(C)c1ccccc1NC(=S)NC1CCN(Cc2ccccc2)CC1	11*	3	5	-22
N#Cc1ccc(COc2cccc3cccnc23)cc1	14*	2	-10	-11
COc1ccc2c3c(ccc2c1)C(=O)/C(=C/O)CC3	22*	25*	-86	-120
COc1ccc(C)cc1N(CC(=O)NCCSCc1ccco1)S(=O)(=O)c1ccc(C)cc1	7	1	-15	-9
CC(C)CCNC(=O)C1CCN(S(=O)(=O)c2ccc3c(c2)CC(C)N3C(=O)C2CCC2)CC1 (stereo not given)	3	-1	-11	3
Cc1cccc(NC(=O)CN(CC2CCCO2)C(=O)c2oc3ccccc3c2C)c1C (stereo not given)	6	-3	5	11
COc1cccc(N2CCN(C(=S)NCc3ccco3)CC2)c1	13*	-2	-25	9
CCn1c(=O)cc(SCC(=O)N2CCN(Cc3ccc4c(c3)OCO4)CC2)c2ccccc21	-1	3	-4	-17
Cc1ccc(-c2cc(-c3ccccc3)nc(NN)n2)cc1	-9	-9	33*	43*
COc1cccc(/C=C(/C(=O)OCC(=O)NC2CCCCCCC2)c2ccccc2)c1	2	3	-5	-17
O=[N+]([O-])c1cc(N=Nc2ccc3ccccc3c2)ccc1O	3	-4	-11	20
Cc1cc(C)c(NC(=O)CSCc2c(C)noc2C)c(Cl)c1	4	-1	5	4
O=C(NCc1ccccc1Cl)c1ccc(S(=O)(=O)N2CCCC2)cc1	11*	-5	4	20
O=C1C(Cc2ccccc2)Nc2ncnc(N3CCN(c4ccccc4)CC3)c2N1Cc1ccc(Br)cc1 (stereo not given)	-22	-15	59*	68*
Cc1ccc(C(=O)CN(CCC(=O)O)S(=O)(=O)c2ccc([N+](=O)[O-])cc2)cc1	-3	1	8	-7
Cc1ccc(/C=N/NC(=O)CSc2nnc(-c3ccc(Cl)cc3)n2-c2ccccc2)o1	14*	17	-49	-90
COc1ccc2c(c1)[nH]c1c(Cl)ncnc12	12*	2	9	-11
Cc1ccc(S(=O)(=O)N2CCCC2C(=O)NCc2ccncc2)cc1 (stereo not given)	1	0	-1	-1
SMILES	HTR5A ag	MOR-DOR ag	HTR5A inv ctr	MOR-DOR inv ag
CC1OC(CC(=O)O)CC2=C1C(=O)c1c(O)cccc1C2=O (stereo not given)	-5	30*	21	-130
CC[C@]12C(=O)N(C)C[C@H]([C@@H]3C(=O)N(C)C(=O)[C@@H]31)N2C(=O)c1ccc(C(C)(C)C)cc1	1	-2	-2	14
CCN(CC)C(=O)CSc1ncnc2sc(-c3ccccc3)cc12	9.3*	2	-8	-11
Cc1ccc(OCC(=O)NNC(=S)NC(=O)C(C)(C)C)c(Br)c1	1	-5	-2	26
CC12CCC(C(=O)N(CSC(=S)N/N=C\c3ccccc3)C1=O)C2(C)C (stereo not given)	10*	1	-11	-4
CC(=O)Nc1ccc(S(=O)(=O)NN=Cc2ccc(Cl)c(Cl)c2)cc1	12*	-6	-46	30
CCCCCCCN(C(=O)CCl)c1cccc(C)c1	84*	79*	-129	-426
O=C(NCCc1ccncc1)Nc1ccccc1	13*	-3	-5	13
